Data taken from PubChem BioAssay AID1159580 (chemical genetic matrix, 2015).
About 2,000 (36%) of roughly 5,500 compounds were called active. Roughly 18% stayed inconclusive and do not appear here. Rule as the data show it: active = normalized growth mostly below about 0.91 (no sharp cut-off); inconclusive = no clear call, values can overlap the other calls; inactive = mostly above about 0.92. This is one part of the list.

Test: chemical genetic growth profiling, strain panel (AID 1159580);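 also: tested at 20 µM; growth read once vehicle control cultures reached saturation at 30 °C; 1 = growth at the plate median or of vehicle wells; lower values mean less growth of the strain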
Details: S. cerevisiae deletion strains, growth OD

Measured: normalized growth

CC(=O)NC(CCC(=O)O)C(=O)O (stereo not drawn)
active: locus YHR087W, strain rtc3, active compounds read low 1.13 [resistant]
inactive: locus YAL013W, strain DEP1, active compounds read low 0.985 | locus YBR229C, strain ROT2, active compounds read low 0.966 | locus YCL061C, strain MRC1, active compounds read low 0.984 | locus YDL101C, strain DUN1, active compounds read low 0.96 | locus YDR150W, strain NUM1, active compounds read low 0.974 | locus YEL061C, strain CIN8, active compounds read low 0.975 | locus YGR078C, strain PAC10, active compounds read low 0.983 | locus YHR030C, strain SLT2, active compounds read low 0.973 | locus YJR043C, strain POL32, active compounds read low 0.976 | locus YJR075W, strain HOC1, active compounds read low 0.99 | locus YKL190W, strain CNB1, active compounds read low 0.99 | locus YLR039C, strain RIC1, active compounds read low 0.978 | locus YLR058C, strain SHM2 (second series), active compounds read low 0.981 | locus YLR085C, strain ARP6, active compounds read low 0.975 | locus YLR262C, strain YPT6, active compounds read low 1.01 | locus YML094W, strain GIM5, active compounds read low 0.981 | locus YMR219W, strain ESC1, active compounds read low 0.975 | locus YMR263W, strain SAP30, active compounds read low 0.987 | locus YMR307W, strain GAS1, active compounds read low 1.1 | locus YNL153C, strain GIM3, active compounds read low 0.978 | locus YNL298W, strain CLA4 (second series), active compounds read low 0.984 | locus YNL322C, strain KRE1, active compounds read low 0.984 | locus YNR030W, strain Alg12, active compounds read low 1.02 | locus YOL006C, strain TOP1, active compounds read low 0.964 | locus YPL055C, strain LGE1, active compounds read low 1.03 | locus YPL241C, strain CIN2, active compounds read low 0.973 | locus YPR135W, strain CTF4, active compounds read low 0.969
